This excerpt belongs to a sample that is enriched for hits.
TTR transcr act: TTR transcription activators in neuroblastoma reporter cells, primary screen, cell-based, luminescence, SH-SY5Y, TTR promoter Gaussia luciferase; 100% = recombinant luciferase protein wells; hit rate 1.3% among 92,000; activation, % at 16.7 µM;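 active means activation above the mean of all tested compounds plus 3 SD, cut at about 9.5% in these data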;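 further: cells exposed to compounds for one day before reading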
TTR inh HuH7: TTR promoter reporter inhibitors in hepatoma cells, counter-screen for TTR transcription activator project, cell-based, luminescence, HuH7 hepatoma | HuH7 TTR promoter-Gaussia luciferase reporter | hit rate 4% among 1,100 | inhibition, % at 16.7 µM | shares compounds with TTR transcr act;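 active means average inhibition above the solvent-only control wells' mean plus 3 SD, cut at about 15% in these data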;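 further: inhibitors lower well luminescence so higher value means more inhibition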
TTR up confirm: TTR transcription activators, retest, confirmation, cell-based, luminescence, SH-SY5Y, triplicate. shares compounds with TTR transcr act. SHSY5Y TTR promoter Gaussia luciferase; 100% = purified Lucia enzyme wells, no cells. activation, % at 16.7 µM. 1,100 tested, under 10 active;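 active means mean activation above a set limit taken from the earlier primary screen, cut at about 11% in these data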
Each line names hits and unclear results; the compound was inactive in the other large screens (follow-up assays come after a bar, where shown).

COC(=O)c1cn(-c2ccccc2)nc1-c1ccc(OC)cc1	none
Cc1ccc(-c2nc3ccccc3nc2-c2ccccc2)cc1	none
Cn1c(=O)c2c(nc(CN3CCN(C(=O)c4ccco4)CC3)n2CCCO)n(C)c1=O	none
CC(C)[C@@H](C)/C=C/[C@@H](C)[C@H]1CC[C@@H]2[C@]1(C)CCC1[C@]23C=C[C@]2(C[C@@H](O)CC[C@]12C)N(c1ccc(Br)cn1)O3 (stereo partly drawn)	none
CCOC(=O)[C@]12CCCC=C1N(CCCOC)C(=O)[C@@H]2CC(=O)NCc1cccs1	none
C#CCOCCOCCOCCNc1nc(N2CCOCC2)nc(N2CCN(C(=O)[C@H](CCC(=O)O)n3cc(C(N)CO)nn3)CC2)n1 (stereo partly drawn)	none
Cc1ccc(N2CCN(C(=O)c3cc(COc4c(C)cccc4C)on3)CC2)c(C)c1	none
CC(C)NC(=O)N(C)C[C@H]1Oc2ccc(NC(=O)c3ccncc3)cc2C(=O)N([C@H](C)CO)C[C@@H]1C	none
CCC[C@H]1[C@@H](OC(=O)NCc2cccs2)CC[C@@]23CCCN2C(=O)CCC[C@@H]13	none
CC1=CC(=O)C(C(C)C)=C/C1=N\OS(=O)(=O)c1ccccc1	none
O=C(CCc1ccc(O)cc1)c1c(O)cc(O)cc1O	none
COc1cccc(NC(=O)CN(C)C(=O)c2cc(S(=O)(=O)NCc3ccccc3)ccc2C)c1	TTR transcr act 32 | TTR inh HuH7 inactive | TTR up confirm inactive
CCOc1ccc2nc(NC(=O)Nc3cccs3)sc2c1	none
CCOC(=O)CN1NC2(CCCCCC2)NC1=S	none
CCCCCCCNC(=O)C1(CC2CC(c3cccc(Br)c3)=NO2)CCN(C(=O)c2ccccc2)CC1 (stereo not drawn)	TTR transcr act 17 | TTR inh HuH7 inactive | TTR up confirm inactive
C[C@@H]1CN([C@@H](C)CO)C(=O)c2cccc(NS(C)(=O)=O)c2O[C@H]1CN(C)Cc1ccc(C(=O)O)cc1	none
CCCCNC(=O)COCc1cc(-c2ccc3c(c2)OCO3)on1	none
Cc1ccc(NC(=O)c2ncn(CCCNCc3ccccc3)n2)cc1C	TTR transcr act 13 | TTR inh HuH7 inactive | TTR up confirm inactive
Cc1cc(C)nc(NC(=S)N2CCN(c3ncc(C(F)(F)F)cc3Cl)CC2)c1	none
NC1=NC(=O)C(CC(=O)NCc2ccccc2)S1 (stereo not drawn)	none
NC(=O)c1sc2nc(-c3ccco3)ccc2c1N	TTR transcr act 10 | TTR inh HuH7 inactive | TTR up confirm inactive
COc1ccc(-c2noc(-c3cccs3)n2)cc1OC	TTR transcr act 22 | TTR inh HuH7 35 | TTR up confirm inactive
CCCCN1C(=O)N2CCc3ccccc3C2CS1(=O)=O (stereo not drawn)	none
Cc1cc(C)nc(SCC(=O)Nc2ccnc3ccccc23)n1	none
CCCC1CCC2(CCCN2CCOC(=O)Nc2ccc(F)cc2)CC1 (stereo not drawn)	none
O=C(Nc1ccc2c(c1)OCO2)O[C@@H]1CC[C@@]23CCCN2C(=O)CCC[C@H]3C1	none
O=C(NC1CCCCC1)c1cccc(S(=O)(=O)N2CCOCC2)c1	none
CCn1cc(Cl)c(C(=O)Nc2ccc(OC)c(OC)c2)n1	none
c1ccc(-c2nc(N3CCOCC3)c3ccccc3n2)nc1	none
O=C(Nc1ccc(F)cc1)OCc1cn(Cc2cccc(F)c2F)nn1	none
COC(=O)CC1C(=O)NCCN1C(=O)OC(C)(C)C (stereo not drawn)	none
O=C(CCc1nnc(CCCc2ccccc2)o1)N1CCCCCC1	none
O=C(CN1C(=O)c2ccccc2S1(=O)=O)NCc1ccccc1	none
CCOC(=O)C1=C(C)NC(C)=C(C(=O)OC)C1c1ccco1 (stereo not drawn)	TTR transcr act 12 | TTR inh HuH7 inactive | TTR up confirm inactive
Cc1ccc(C(=O)n2ccc3ccc(-c4ccc5ccn(Cc6ccc(C#N)cc6)c5c4)cc32)cc1	none
Cc1ccc2nc(SCC(=O)c3ccc(Cl)cc3)nc(=O)n2c1	none
Cc1ccc(C(C)NC(=O)C2CCCC2)cc1C (stereo not drawn)	none
Cc1ccc(NC(=O)c2ccc3nsnc3c2)c(C)c1	none
CCC(C)(C)n1nnnc1C(c1ccc(C)cc1)N1CCCC1 (stereo not drawn)	TTR transcr act 18.1 | TTR inh HuH7 inactive | TTR up confirm inactive
COc1ccccc1NC(=O)CSc1nc(=O)n2cc(C)ccc2n1	TTR transcr act 12 | TTR inh HuH7 inactive | TTR up confirm inactive
COc1ccc(-n2nnnc2SCC(=O)Nc2c(C)n[nH]c2C)cc1	none
CCOC(=O)c1cccc(-c2cc(C(C)=O)c3n(c2=O)CCC3)c1	none
C=CC[C@H](CC(=O)NCCO)C(=O)NCCOC(=O)[C@@H](CC=C)CC(=O)OC(C)(C)C	TTR transcr act 13 | TTR inh HuH7 inactive | TTR up confirm inactive
CCC[C@H]1[C@@H](NC(=O)C2CCC2)CC[C@@]23CCCN2C(=O)CCC[C@@H]13	none
COc1ccc(CN(C)C[C@H]2Oc3c(NC(=O)Nc4ccccc4)cccc3C(=O)N([C@H](C)CO)C[C@@H]2C)cc1	none
COc1ccc2[nH]c(C(=O)N(Cc3ccccn3)Cc3ccccn3)cc2c1	none
O=C(Oc1cccc2ccccc12)c1ccccc1	none
CCC1(c2ccccc2)NC(=O)N(CC(=O)Nc2ccc(OC)nc2)C1=O (stereo not drawn)	none
CC(=O)C(Cc1cccc(F)c1)(Cc1cccc(F)c1)C(C)=O	none
Cc1ccccc1CN1CCCCC(NC(=O)c2ccccc2C(F)(F)F)C1=O (stereo not drawn)	none
COc1ccc(CNC(=O)C2CCC(=O)N(CCCN3CCCC3=O)C2)c(OC)c1 (stereo not drawn)	none
COc1ccc(-c2nc3cc(C)c(Br)c(C)n3c2Cc2ccsc2)cc1OC	none
C#CCNC(=O)C[C@H]1C(=O)N(CCCOC)C2=CCCC[C@@]21C(=O)OCC	none
CC(C)[C@@H]1OC(=O)[C@@H]2CCCN2C(=O)[C@H](C)OC(=O)[C@H](C)[C@@H](C(C)C)NC(=O)[C@@H]2CCCN2C(=O)[C@H]([C@H](C)Cc2ccccc2)NC(=O)[C@@H]2CCCN2C(=O)[C@@H](C(C)C)N(C)C1=O	none
COc1cc(C(=S)N2CCOCC2)cc(Br)c1OS(=O)(=O)c1ccccc1	none
Oc1ccc(Nc2ncnc3c2oc2ccccc23)cc1	none
COCCNC(=O)CCc1nnc2ccc(N3CCC(C)CC3)nn12	none
CC[C@]1(c2ccc(C)cc2)C(=O)N(C(=O)OC(C)C)N1C(=O)OC(C)C	none
COc1ccc(/C=C/C(=O)Nc2ccc(OC)cc2[N+](=O)[O-])cc1	TTR transcr act 12.6 | TTR inh HuH7 inactive | TTR up confirm inactive
O=c1nc(SCc2ccc(Cl)cc2)nc(-c2ccccc2)[nH]1	none
COc1ccc(C(Nc2ccccn2)c2c(NC(=O)c3ccco3)sc(C)c2C)cc1OC (stereo not drawn)	none
O=C(CN1CCN(CC(=O)Nc2ccc(Cl)cc2)CC1)Nc1ccc(F)cc1	TTR transcr act 11 | TTR inh HuH7 inactive | TTR up confirm inactive
O=C(Nc1ccccc1)Nc1nc2ncccn2c1-c1ccc(C(F)(F)F)cc1	none
Cc1ccc(C(=O)Nc2c[nH]c(=O)[nH]c2=O)cc1	none
CCCC(=O)N1CCN(c2ccc(NC(=O)c3cccs3)cc2)CC1	none
CC(=O)NC1(NC(C)=O)CCN(C)C(c2ccccc2)C1C (stereo not drawn)	TTR transcr act 15 | TTR inh HuH7 inactive | TTR up confirm inactive
COc1ccccc1NS(=O)(=O)c1cc(NC(=O)c2cc(F)c(F)c(F)c2F)ccc1N1CCOCC1	TTR transcr act 27.4 | TTR inh HuH7 inactive | TTR up confirm inactive
CCOc1cc2c(C)cc(=O)oc2cc1Cl	none
O=C(c1ccc(Cl)cc1)N(Cc1ccccc1F)N1C(=O)CCCC1=O	none
COC(=O)c1ccccc1NC(=O)c1nc2nc(C)cc(C(F)F)n2n1	TTR transcr act 9.8 | TTR inh HuH7 inactive | TTR up confirm inactive

High-throughput results deposited in PubChem by The Scripps Research Institute Molecular Screening Center.
